According to article PMC7862700, “An all-to-all approach to the identification of sequence-specific readers for epigenetic DNA modifications on cytosine”:

Columns and labels:
Experiment in all cases: DAPPL (digital affinity profiling via proximity ligation, sequencing); 10 mM Tris-HCl pH 7.5, 50 mM NaCl, 1 mM DTT, 4% glycerol, room temperature, 30 min; GST-TFs on glutathione beads, 16-mer random dsDNA library, 0.1% formaldehyde crosslink after washing; high values mean tight binding
FLI1 = molecular target: T1, FLI1 (Homo sapiens, UniProt Q01543 1-452); conditions: protein: recombinant; tags: N-terminal GST; dsDNA, one strand shown
T1 sequence: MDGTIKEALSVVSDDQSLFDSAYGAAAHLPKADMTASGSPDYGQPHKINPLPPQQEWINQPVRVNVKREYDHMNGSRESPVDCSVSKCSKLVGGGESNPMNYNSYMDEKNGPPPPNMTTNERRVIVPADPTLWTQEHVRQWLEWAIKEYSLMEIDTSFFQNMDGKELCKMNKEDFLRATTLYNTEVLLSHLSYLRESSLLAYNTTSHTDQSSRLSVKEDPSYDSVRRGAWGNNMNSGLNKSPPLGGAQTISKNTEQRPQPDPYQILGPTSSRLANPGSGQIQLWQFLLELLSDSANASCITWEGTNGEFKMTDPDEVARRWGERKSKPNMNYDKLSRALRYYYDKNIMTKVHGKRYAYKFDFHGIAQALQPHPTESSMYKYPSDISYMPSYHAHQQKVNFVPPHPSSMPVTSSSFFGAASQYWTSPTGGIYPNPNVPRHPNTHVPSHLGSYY
Summary of the method: (§1)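 Sequencing on an Illumina NextSeq500 followed washing, crosslinking with 0.1% formaldehyde, proximity ligation (BsaI/T4 ligase, 1 h, 37 °C) and PCR amplification of pools that had been incubated for 30 min at room temperature with 200 nmole of a random double-stranded 16-mer DNA library in Tris/NaCl/DTT/glycerol buffer. Each pool held DNA-barcoded human transcription factors, expressed in yeast as GST fusions and captured on glutathione beads, plus a tag-only sample. Binding signal is a hexamer's read frequency for a factor divided by its frequency in the tag-only sample.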

ELK1 = molecular target: T2, ELK1 (Homo sapiens, UniProt P19419 1-428); conditions: protein: recombinant; tags: N-terminal GST; dsDNA, one strand shown
T2 sequence: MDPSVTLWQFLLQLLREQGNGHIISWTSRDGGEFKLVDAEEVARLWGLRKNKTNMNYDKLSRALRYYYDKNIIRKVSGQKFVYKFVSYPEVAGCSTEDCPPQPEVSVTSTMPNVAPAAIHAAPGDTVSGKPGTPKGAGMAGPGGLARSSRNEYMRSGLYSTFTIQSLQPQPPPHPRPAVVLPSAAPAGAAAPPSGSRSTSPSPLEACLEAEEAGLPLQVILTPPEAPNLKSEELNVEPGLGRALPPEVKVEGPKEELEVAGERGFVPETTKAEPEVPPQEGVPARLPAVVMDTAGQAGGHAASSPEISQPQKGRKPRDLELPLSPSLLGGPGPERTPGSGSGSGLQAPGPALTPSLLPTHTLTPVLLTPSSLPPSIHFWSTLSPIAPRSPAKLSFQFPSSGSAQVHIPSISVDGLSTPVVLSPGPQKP
Summary of the method: as §1

GABPA = molecular target: T3, GABPA (Homo sapiens, UniProt Q06546 1-454); conditions: protein: recombinant; tags: N-terminal GST; dsDNA, one strand shown
T3 sequence: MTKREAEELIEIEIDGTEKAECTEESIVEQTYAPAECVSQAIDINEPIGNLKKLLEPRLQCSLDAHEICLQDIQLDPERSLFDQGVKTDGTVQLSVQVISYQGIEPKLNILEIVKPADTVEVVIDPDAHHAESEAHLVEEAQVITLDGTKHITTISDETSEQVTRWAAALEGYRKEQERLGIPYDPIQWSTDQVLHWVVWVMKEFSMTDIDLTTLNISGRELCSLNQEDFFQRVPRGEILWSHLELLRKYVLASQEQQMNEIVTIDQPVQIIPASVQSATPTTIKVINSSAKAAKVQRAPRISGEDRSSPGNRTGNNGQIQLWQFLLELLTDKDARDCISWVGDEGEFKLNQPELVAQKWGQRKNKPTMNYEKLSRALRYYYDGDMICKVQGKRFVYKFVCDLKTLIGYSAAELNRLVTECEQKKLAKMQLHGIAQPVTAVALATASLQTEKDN
Summary of the method: as §1

ERG = molecular target: T4, ERG (Homo sapiens, UniProt P11308 1-479); conditions: protein: recombinant; tags: N-terminal GST; dsDNA, one strand shown
T4 sequence: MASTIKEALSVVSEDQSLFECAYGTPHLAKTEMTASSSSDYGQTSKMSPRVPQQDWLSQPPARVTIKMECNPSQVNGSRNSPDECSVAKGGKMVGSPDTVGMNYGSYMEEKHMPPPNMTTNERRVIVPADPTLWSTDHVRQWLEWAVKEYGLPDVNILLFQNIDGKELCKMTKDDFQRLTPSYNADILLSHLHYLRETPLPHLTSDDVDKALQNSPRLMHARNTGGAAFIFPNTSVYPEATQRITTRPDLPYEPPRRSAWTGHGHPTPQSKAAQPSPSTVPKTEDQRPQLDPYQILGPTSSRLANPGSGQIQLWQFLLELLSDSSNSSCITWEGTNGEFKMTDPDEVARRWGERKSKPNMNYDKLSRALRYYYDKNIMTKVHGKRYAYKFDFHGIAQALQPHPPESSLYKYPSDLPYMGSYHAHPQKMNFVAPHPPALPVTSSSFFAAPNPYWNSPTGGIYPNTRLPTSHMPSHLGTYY
Summary of the method: as §1

ELF1 = ELF1 (Homo sapiens, UniProt P32519 1-619); conditions: protein: recombinant; tags: N-terminal GST; dsDNA, one strand shown
Summary of the method: as §1

EHF = molecular target: T5, EHF (Homo sapiens, UniProt Q9NZC4 1-300); conditions: protein: recombinant; tags: N-terminal GST; dsDNA, one strand shown
T5 sequence: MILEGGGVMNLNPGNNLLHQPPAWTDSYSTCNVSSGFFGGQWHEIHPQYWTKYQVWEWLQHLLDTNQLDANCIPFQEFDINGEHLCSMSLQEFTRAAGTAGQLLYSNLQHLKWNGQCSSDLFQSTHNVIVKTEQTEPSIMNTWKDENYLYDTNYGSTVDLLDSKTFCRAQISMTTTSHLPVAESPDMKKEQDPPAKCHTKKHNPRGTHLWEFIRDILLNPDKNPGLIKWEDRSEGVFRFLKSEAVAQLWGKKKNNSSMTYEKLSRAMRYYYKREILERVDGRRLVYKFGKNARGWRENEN
Summary of the method: as §1

SPI1 = SPI1 (Homo sapiens, UniProt P17947 1-270); conditions: protein: recombinant; tags: N-terminal GST; dsDNA, one strand shown
Summary of the method: as §1

SPIB = SPIB (Homo sapiens, UniProt Q01892 1-262); conditions: protein: recombinant; tags: N-terminal GST; dsDNA, one strand shown
Summary of the method: as §1

ELK3 = molecular target: T6, ELK3 (Homo sapiens, UniProt P41970 1-407); conditions: protein: recombinant; tags: N-terminal GST; dsDNA, one strand shown
T6 sequence: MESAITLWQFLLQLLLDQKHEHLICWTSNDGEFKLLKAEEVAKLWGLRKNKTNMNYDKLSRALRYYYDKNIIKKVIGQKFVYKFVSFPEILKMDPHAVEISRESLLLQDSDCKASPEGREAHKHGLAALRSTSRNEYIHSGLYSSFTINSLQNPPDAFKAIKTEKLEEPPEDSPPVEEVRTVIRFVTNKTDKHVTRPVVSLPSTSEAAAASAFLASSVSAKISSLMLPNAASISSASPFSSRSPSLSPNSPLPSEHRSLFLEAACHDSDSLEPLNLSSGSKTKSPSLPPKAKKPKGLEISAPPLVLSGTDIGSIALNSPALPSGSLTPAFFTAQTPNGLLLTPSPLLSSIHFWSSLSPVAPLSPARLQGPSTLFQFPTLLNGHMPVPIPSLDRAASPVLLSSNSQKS
Summary of the method: as §1

FEV = molecular target: T7, FEV (Homo sapiens, UniProt Q99581 1-238); conditions: protein: recombinant; tags: N-terminal GST; dsDNA, one strand shown
T7 sequence: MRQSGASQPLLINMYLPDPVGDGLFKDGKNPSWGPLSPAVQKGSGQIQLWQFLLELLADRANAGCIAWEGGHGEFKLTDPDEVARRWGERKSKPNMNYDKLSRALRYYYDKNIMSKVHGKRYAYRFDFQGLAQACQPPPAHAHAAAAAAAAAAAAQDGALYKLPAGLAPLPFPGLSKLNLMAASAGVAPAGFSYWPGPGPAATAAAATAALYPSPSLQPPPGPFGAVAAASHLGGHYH
Summary of the method: as §1

ETV5 = ETV5 (Homo sapiens, UniProt P41161 1-510); conditions: protein: recombinant; tags: N-terminal GST; dsDNA, one strand shown
Summary of the method: as §1

HSF1 = HSF1 (Homo sapiens, UniProt Q00613 1-529); conditions: protein: recombinant; tags: N-terminal GST; chain copies: 3; dsDNA, one strand shown
Summary of the method: as §1

SPIC = molecular target: T8, SPIC (Homo sapiens, UniProt Q8N5J4 1-248); conditions: protein: recombinant; tags: N-terminal GST; dsDNA, one strand shown
T8 sequence: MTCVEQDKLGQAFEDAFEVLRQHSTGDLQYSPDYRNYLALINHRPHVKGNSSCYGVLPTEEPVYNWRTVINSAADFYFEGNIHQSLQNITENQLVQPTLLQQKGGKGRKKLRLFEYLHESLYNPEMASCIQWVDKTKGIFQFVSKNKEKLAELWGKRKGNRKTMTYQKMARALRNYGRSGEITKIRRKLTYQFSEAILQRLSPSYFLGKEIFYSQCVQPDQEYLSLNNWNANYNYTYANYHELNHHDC
Summary of the method: as §1

ELF4 = ELF4 (Homo sapiens, UniProt Q99607 1-663); conditions: protein: recombinant; tags: N-terminal GST; dsDNA, one strand shown
Summary of the method: as §1

ELK4 = molecular target: T9, ELK4 (Homo sapiens, UniProt P28324-2 1-405); conditions: protein: recombinant; tags: N-terminal GST; dsDNA, one strand shown
T9 sequence: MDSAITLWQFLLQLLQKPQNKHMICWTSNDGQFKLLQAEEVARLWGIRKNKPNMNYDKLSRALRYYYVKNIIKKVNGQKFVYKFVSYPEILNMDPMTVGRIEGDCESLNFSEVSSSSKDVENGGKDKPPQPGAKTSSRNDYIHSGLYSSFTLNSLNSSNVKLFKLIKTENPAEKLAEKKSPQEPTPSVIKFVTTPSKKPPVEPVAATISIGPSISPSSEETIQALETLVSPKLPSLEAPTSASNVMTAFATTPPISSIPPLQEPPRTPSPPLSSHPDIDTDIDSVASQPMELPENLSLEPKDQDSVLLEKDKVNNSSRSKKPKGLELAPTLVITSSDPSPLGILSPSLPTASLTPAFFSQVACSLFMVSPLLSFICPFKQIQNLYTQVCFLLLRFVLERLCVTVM
Summary of the method: as §1

ETV2 = molecular target: T10, ETV2 (Homo sapiens, UniProt O00321 1-342); conditions: protein: recombinant; tags: N-terminal GST; dsDNA, one strand shown
T10 sequence: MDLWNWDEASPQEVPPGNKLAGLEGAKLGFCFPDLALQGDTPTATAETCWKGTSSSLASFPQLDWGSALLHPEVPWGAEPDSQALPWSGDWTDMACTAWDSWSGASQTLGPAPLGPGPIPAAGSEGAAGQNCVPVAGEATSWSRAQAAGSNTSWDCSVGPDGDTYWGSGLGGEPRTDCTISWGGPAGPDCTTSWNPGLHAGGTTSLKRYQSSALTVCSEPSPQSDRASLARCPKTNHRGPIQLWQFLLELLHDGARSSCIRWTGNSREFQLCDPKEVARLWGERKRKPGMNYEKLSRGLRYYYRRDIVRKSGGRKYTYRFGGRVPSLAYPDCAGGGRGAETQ
Summary of the method: as §1

ELF3 = molecular target: T11, ELF3 (Homo sapiens, UniProt P78545 1-371); conditions: protein: recombinant; tags: N-terminal GST; dsDNA, one strand shown
T11 sequence: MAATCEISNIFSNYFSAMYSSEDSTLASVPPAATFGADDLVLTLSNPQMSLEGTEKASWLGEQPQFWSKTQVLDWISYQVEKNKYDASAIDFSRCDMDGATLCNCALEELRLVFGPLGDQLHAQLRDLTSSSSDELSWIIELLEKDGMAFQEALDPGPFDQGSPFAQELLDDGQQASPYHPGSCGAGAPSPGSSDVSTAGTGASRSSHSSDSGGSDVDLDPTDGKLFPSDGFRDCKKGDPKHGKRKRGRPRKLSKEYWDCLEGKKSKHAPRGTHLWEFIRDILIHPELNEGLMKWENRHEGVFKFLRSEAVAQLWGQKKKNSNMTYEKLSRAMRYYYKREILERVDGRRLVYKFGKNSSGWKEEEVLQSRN
Summary of the method: as §1

CRX = CRX (Homo sapiens, UniProt O43186 1-299); conditions: protein: recombinant; tags: N-terminal GST; dsDNA, one strand shown
Summary of the method: as §1

ETV1 = ETV1 (Homo sapiens, UniProt P50549 1-477); conditions: protein: recombinant; tags: N-terminal GST; dsDNA, one strand shown
Summary of the method: as §1

ELF4, sequence (Q99607 whole entry): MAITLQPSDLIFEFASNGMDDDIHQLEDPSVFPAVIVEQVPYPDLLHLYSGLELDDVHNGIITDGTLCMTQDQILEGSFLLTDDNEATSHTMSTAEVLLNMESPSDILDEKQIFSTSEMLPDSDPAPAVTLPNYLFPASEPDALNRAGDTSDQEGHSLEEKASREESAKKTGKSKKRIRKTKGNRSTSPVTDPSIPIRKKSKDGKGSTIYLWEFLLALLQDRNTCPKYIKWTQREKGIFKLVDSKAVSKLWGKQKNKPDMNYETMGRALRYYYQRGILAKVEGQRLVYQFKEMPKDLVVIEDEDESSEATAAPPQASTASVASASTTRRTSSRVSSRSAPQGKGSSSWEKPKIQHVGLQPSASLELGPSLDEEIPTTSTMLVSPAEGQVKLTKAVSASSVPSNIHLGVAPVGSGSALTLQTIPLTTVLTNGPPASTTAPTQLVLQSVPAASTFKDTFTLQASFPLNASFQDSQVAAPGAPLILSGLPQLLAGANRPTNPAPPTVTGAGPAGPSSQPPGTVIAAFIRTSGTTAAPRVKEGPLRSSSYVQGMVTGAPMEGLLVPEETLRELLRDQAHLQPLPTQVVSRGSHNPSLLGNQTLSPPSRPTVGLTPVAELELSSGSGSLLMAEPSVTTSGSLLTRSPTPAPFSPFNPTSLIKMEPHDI
SPIB, sequence (Q01892 whole entry): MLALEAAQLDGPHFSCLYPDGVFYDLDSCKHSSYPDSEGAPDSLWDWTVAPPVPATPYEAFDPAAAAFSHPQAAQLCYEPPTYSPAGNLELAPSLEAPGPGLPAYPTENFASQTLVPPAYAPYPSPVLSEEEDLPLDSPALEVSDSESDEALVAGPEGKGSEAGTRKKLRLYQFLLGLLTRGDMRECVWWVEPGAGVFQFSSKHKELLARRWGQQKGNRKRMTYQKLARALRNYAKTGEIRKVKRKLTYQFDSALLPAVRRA
HSF1, sequence (Q00613 whole entry): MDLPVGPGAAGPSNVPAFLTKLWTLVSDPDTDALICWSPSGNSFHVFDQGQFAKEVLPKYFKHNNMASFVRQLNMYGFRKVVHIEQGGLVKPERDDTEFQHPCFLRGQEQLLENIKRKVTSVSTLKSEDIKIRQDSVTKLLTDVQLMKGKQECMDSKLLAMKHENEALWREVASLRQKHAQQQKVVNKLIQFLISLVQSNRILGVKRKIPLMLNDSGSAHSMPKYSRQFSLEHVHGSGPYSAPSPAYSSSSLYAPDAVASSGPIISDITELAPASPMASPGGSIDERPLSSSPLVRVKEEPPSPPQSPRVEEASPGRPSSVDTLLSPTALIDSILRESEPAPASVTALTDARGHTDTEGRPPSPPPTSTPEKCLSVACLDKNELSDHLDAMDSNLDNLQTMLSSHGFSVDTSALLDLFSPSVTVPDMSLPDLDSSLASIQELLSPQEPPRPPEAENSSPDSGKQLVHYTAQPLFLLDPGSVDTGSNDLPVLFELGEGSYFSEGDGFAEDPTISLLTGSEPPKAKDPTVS
ETV5, sequence (P41161 whole entry): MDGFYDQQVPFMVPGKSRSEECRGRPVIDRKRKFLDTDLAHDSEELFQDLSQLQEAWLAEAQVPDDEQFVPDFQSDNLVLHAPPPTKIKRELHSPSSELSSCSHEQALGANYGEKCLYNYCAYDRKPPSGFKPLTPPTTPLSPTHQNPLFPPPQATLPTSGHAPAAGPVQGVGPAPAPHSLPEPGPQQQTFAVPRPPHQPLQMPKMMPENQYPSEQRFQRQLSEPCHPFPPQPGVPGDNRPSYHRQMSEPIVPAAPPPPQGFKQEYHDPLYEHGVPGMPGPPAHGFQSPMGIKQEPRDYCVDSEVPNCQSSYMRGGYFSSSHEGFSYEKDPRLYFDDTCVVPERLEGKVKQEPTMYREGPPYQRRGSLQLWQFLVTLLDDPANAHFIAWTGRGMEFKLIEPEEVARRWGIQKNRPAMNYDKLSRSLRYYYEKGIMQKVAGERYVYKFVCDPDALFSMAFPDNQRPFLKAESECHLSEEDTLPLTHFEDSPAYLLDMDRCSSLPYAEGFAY
ETV1, sequence (P50549 whole entry): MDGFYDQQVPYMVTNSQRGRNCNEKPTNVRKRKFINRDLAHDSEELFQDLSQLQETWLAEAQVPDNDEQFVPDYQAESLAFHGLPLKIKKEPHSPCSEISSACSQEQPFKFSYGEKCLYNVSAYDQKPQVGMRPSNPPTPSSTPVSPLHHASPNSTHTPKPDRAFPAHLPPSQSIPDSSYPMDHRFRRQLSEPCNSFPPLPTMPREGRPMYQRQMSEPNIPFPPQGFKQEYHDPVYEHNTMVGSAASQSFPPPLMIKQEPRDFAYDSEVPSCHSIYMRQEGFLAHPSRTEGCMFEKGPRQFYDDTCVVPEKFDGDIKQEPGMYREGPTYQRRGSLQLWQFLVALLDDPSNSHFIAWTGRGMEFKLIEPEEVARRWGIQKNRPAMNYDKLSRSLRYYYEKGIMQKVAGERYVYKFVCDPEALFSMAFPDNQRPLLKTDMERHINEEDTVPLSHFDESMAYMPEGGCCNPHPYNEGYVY
CRX, sequence (O43186 whole entry): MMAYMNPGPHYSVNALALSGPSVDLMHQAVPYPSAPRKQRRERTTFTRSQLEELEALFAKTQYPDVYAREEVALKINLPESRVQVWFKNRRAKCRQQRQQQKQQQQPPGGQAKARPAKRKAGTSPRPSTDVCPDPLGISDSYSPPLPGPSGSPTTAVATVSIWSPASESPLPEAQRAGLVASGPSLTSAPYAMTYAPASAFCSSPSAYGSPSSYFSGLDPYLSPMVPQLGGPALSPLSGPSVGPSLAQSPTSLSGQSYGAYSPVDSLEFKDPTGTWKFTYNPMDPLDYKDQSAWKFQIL
ELF1, sequence (P32519 whole entry): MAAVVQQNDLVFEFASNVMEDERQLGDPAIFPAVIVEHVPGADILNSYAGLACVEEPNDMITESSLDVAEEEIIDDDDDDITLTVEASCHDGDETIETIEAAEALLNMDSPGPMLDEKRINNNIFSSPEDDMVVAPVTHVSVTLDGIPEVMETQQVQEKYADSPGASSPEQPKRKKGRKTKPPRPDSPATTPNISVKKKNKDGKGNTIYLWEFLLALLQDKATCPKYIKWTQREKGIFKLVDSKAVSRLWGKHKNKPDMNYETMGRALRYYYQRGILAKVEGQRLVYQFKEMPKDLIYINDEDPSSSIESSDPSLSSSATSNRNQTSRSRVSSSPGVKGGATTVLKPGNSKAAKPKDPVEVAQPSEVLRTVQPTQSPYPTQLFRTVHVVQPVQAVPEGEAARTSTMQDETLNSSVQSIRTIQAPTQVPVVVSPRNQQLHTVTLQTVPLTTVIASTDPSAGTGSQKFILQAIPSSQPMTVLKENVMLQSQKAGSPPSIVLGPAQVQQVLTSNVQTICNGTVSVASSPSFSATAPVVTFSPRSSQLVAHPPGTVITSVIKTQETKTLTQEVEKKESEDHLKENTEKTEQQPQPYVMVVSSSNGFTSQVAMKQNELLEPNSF

CTAACT
binding signal (FLI1): 1.36 fold enrichment (6-mer frequency, TF over GST control)
binding signal (ELK1): 1.35 fold enrichment (6-mer frequency, TF over GST control)
binding signal (GABPA): 1.36 fold enrichment (6-mer frequency, TF over GST control)
binding signal (ERG): 1.37 fold enrichment (6-mer frequency, TF over GST control)
binding signal (ELF1): 1.37 fold enrichment (6-mer frequency, TF over GST control)
binding signal (EHF): 1.25 fold enrichment (6-mer frequency, TF over GST control)
binding signal (SPI1): 1.36 fold enrichment (6-mer frequency, TF over GST control)
binding signal (SPIB): 1.35 fold enrichment (6-mer frequency, TF over GST control)
binding signal (ELK3): 1.29 fold enrichment (6-mer frequency, TF over GST control)
binding signal (FEV): 1.34 fold enrichment (6-mer frequency, TF over GST control)
binding signal (ETV5): 1.34 fold enrichment (6-mer frequency, TF over GST control)
binding signal (HSF1): 1.19 fold enrichment (6-mer frequency, TF over GST control)
binding signal (SPIC): 1.31 fold enrichment (6-mer frequency, TF over GST control)
binding signal (ELF4): 1.4 fold enrichment (6-mer frequency, TF over GST control)
binding signal (ELK4): 1.36 fold enrichment (6-mer frequency, TF over GST control)
binding signal (ETV2): 1.27 fold enrichment (6-mer frequency, TF over GST control)
binding signal (ELF3): 1.21 fold enrichment (6-mer frequency, TF over GST control)
binding signal (CRX): 1.21 fold enrichment (6-mer frequency, TF over GST control)
binding signal (ETV1): 1.28 fold enrichment (6-mer frequency, TF over GST control)
